This note sets out measurements from the supplement of paper PMC10338343.

± gives the standard deviation.

The experiment deals with EfPiwi piRISC loaded with L1MC piRNA (26 nt). Description: pre-steady-state target cleavage rate (min^-1); auxiliary factor: 500 nM Ephydatia muelleri Gtsf1; guide: L1MC piRNA 5'p-UAACUAAAUACUAUGCAAGCUGUAGG; MIWI and MILI are mouse PIWI proteins and EfPiwi is from a freshwater sponge; tags in brackets are library labels; higher = faster piRNA-guided slicing of the target. Here is the method: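 Cleave-'n-Seq: a library of target RNAs (target site in constant flanks) at […] was incubated with 1 nM active freshwater sponge Ephydatia fluviatilis Piwi piRISC (synthetic 5'-monophosphorylated piRNA guide) with or without 500 nM EmGtsf1 at 33 °C for 1 min to 16 h. Uncleaved targets were sequenced and the pooled three trials fitted to a burst-and-steady-state model to give the pre-steady-state cleavage rate (min^-1). Sequence is the target site only. Fits with R² ≤ 0 are excluded.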
Regarding UCCUCCUACAGCUUGCAUAGAAUUUAGAAA, the “pre-steady-state target cleavage rate” value is 0.00385 ± 0.0019. As for UCCUGGAUGUGCUGGCAUAGUAUUUAGUUA, the figure is 0.00525 ± 0.0029.

As to UCCUGCUACAGCUUGCUUAGUAUAUAGUUA, the “pre-steady-state target cleavage rate” value worked out at 0.0125 ± 0.0047.

Consider “UCCUGGUACAGCUUGCAUAGUAUUUAGUUU [g2:g24:cont:t1U]”, for which the “pre-steady-state target cleavage rate” value came out at 0.117 ± 0.038. As for UCCUCCUACAGCUUGCAUAGUAUGUAGUUA, the figure is 0.00354 ± 0.0013; as for UCCUGCUACAGCUUGCGAUAGUAUUUAGUUA, 0.00987 ± 0.0026; as for UCCUGCUACAGCUUGCAUUGUAUUUAGUAA, 0.00316 ± 0.0014. For UCCUCCAACAGCUUGCAUACUAUUUAGUUA, the “pre-steady-state target cleavage rate” value was 0.00961 ± 0.0032. As for UCCUCCUACUAGCUUGCAUAGUAUUUAGUUA, the figure is 0.127 ± 0.035; as for UCCUGGAUGAGCUUGCAUAGUAUUAAGAAA, 0.004 ± 0.0026; as for UCCUGGAACAGCUUGCAUAGUAUCUAGUUA, 0.0068 ± 0.0027. With UCCUGCUACAGCUUGCAUAGUUUUUAGAAA, the “pre-steady-state target cleavage rate” value was determined as 0.00343 ± 0.0019. As for UCCUGGAUGUCGUUAGCAUAGUAUUUAGUUA, the “pre-steady-state target cleavage rate” value was determined as 0.00456 ± 0.0035. For UCCUGGAACAGCAUGCAUAGUAUUAAGUUA, the “pre-steady-state target cleavage rate” value was determined as 0.00499 ± 0.0017.

For UCCUGGUACAGCAUUGCAUAGUAUUUAGUUA, the “pre-steady-state target cleavage rate” value was found to be 0.0107 ± 0.004. Take UCCUCCUACAGGAAGCAUAGUAUUUAGUUA: the “pre-steady-state target cleavage rate” value was 0.0159 ± 0.0041. As to UCCUGGAUGUCCUUCGCAUAGUAUUUAGUUA, the “pre-steady-state target cleavage rate” value came out at 0.01 ± 0.0052.

UCCUGGAUCAGCUUCCAUAGUAUUUAGAUA: the “pre-steady-state target cleavage rate” value came to 0.00231 ± 0.0018. As for UCCUGGAUCCAGCUUGCAUAGUAUUUAGUUA, the “pre-steady-state target cleavage rate” value was found to be 0.126 ± 0.022. UCCUGGAACGGCUUGCAUAGUAUUUAGUUA: the “pre-steady-state target cleavage rate” value was 0.0243 ± 0.0075. As for UCCUCCAUGAGCUUGCAUAGUAUUUACAAA, the figure is 0.00312 ± 0.0024; as for UCCUCGUACAGCUUGCAAAGUAUUUAGUUA, 0.143 ± 0.032.

As for UCCUCCUACUCCUUGCAUAGUAUUUAGAAA, the “pre-steady-state target cleavage rate” value stood at 0.00457 ± 0.0022. Turning to UCCUCCUACAGGAUGCAUAGUAUUUACAAA, the “pre-steady-state target cleavage rate” value stood at 0.0028 ± 0.0027. As for UCCUCCUACAGCUUGCAUUGUAUUUAGAAA, the “pre-steady-state target cleavage rate” value was 0.00363 ± 0.0015. On to UCCUGGAUGAGCUUGCAUAGUAUUUACUAA, for which the “pre-steady-state target cleavage rate” value was found to be 0.00198 ± 0.002.

Regarding UCCUGGAUCAGCUUGCACUAGUAUUUAGUUA, the “pre-steady-state target cleavage rate” value was determined as 0.00365 ± 0.0027. With UCCUCCUACAGCUUGCAUAGUAUUUAGCUUA, the “pre-steady-state target cleavage rate” value was found to be 0.00683 ± 0.0027. For the sequence UCCUGCUACACCUUGCAAAGUAUUUAGUUA, the “pre-steady-state target cleavage rate” value was 0.00571 ± 0.0021. In the case of UCCUCCUACAGCUUGCAUAGUAUUUAGUGA, the “pre-steady-state target cleavage rate” value came out at 0.00553 ± 0.0017. As for UCCUCCUACGGCUUGCAUAGUAUUUAGUUA, the figure is 0.0667 ± 0.017.

Consider UCCUGGAUGUCCUUGCUUAGUAUUUAGUUA, for which the “pre-steady-state target cleavage rate” value amounted to 0.00568 ± 0.0037.

Regarding “UCCUGGAUGUCGAACGUAUCUAUUUAGAAA [g4:g10:cont:t1A]”, the “pre-steady-state target cleavage rate” value was below 0.0001. Take UCCUGCAACAGCUUGCAUAGUAUUUAGAUA: the “pre-steady-state target cleavage rate” value came to 0.00372 ± 0.002.

On to UCCUGCUACAGCUUGCAUAGUAUUUUGAAA, for which the “pre-steady-state target cleavage rate” value stood at 0.0045 ± 0.0018.

On to UCCUCCUACACGAUGCAUAGUAUUUAGUUA, for which the “pre-steady-state target cleavage rate” value was found to be 0.0593 ± 0.017. With UCCUCCUAGUCCUUGCAUAGUAUUUAGAAA, the “pre-steady-state target cleavage rate” value is 0.00217 ± 0.0013. In the case of UCCUCCUACAGCUUGCAAAGUAAUUAGUUA, the “pre-steady-state target cleavage rate” value was 0.00531 ± 0.0022. Take UCCUCCUACAGCUUGCUUAGUAUUUACAAA: the “pre-steady-state target cleavage rate” value stood at 0.00329 ± 0.003. As to UCCUGGAUCAGCUAGCAAAGUAUUUAGUUA, the “pre-steady-state target cleavage rate” value came out at 0.00308 ± 0.0029.
